Compound activity deposited in PubChem BioAssay by National Center for Advancing Translational Sciences (NCATS).
In the library only some 19% were active in any assay of this set; here they are far more common.
DT40 TDP1 CPT – growth inhibition of DT40 Tdp1-/-;hTDP1 cells with camptothecin (screen for TDP1 inhibitors); chicken DT40 Tdp1-/-;hTDP1 cells + 20 nM CPT, ATP luminescence, 48 h; Potency, µM (series often up to 46.2 µM), inactives show at the top dose activity change, negative = growth inhibition, most hits filed as inhibitors; hit rate 12% among 420,000; note: potency is the fitted concentration of half-maximal effect; nearly all actives have a fitted effect of over 55% in size
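Chicken DT40 Tdp1-/- cells complemented with human TDP1, 400 cells/well, exposed to compounds plus 20 nM camptothecin for at least 48 h at 37 C; viability read as ATP content by CellTiter-Glo luminescence.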
IL1B secr inh – inflammasome signaling inhibition, IL-1 beta readout; hit rate 4.7% among 360,000; activity change, % at 57.5 µM; THP-1 LPS/ATP IL-1B secretion, AlphaLISA, 16 h; stronger effect = lower value; in the data active = activity change below about -50%; inconclusive = mostly about -30% to -49%
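THP-1 cells pretreated 1 hr with compounds (up to 57.5 uM final), then stimulated with LPS (250 ng/mL final) plus ATP (1.25 mM final); secreted IL-1B measured by AlphaLISA after 16 hr, decreased signal indicating inhibition.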
HT1080 IDH1KD tx – HT-1080 IDH1 knockdown cell toxicity (counter line); HT-1080 IDH1 knockdown viability, ATP luminescence, 48 h; Potency, µM (top dose mostly 46.1 µM), inactives show top-dose activity, negative = toxicity, hits mostly cytotoxic; hit rate 2% among 360,000; AID 686971;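 note: potency is the fitted concentration of half-maximal effect; 0% = DMSO wells and -100% = cell-free medium wells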
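IDH1KD HT-1080 cells, 750/well, RPMI + 5% FBS; compound pinned after 2 h settling; 48 h, 37 °C; CellTiter-Glo luminescence; % activity normalised to DMSO and no-cell wells; curves fitted, classed by r2 and efficacy.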
DT40 TDP1 no CPT – qHTS for Inhibitors of human tyrosyl-DNA phosphodiesterase 1 (TDP1): qHTS in cells in absence of CPT; DT40 Tdp1-/- hTDP1 cells, no CPT, ATP luminescence, 48 h; Potency, µM (doses to about 46.2 µM), for inactives: top-dose activity change, negative = growth inhibition, usual class: inhibitors; hit rate 15% among 420,000; note: potency is the fitted concentration of half-maximal effect; nearly all actives have a fitted effect of over 55% in size
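Chicken DT40 Tdp1-/- cells stably complemented with human TDP1 were seeded at 400 cells/well with DMSO in place of 20 nM camptothecin. After compound pinning, cells grew at least 48 hr at 37 °C; viability read by CellTiter-Glo luminescence.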
uPA generation – cell surface uPA generation inhibition | cell surface uPA generation assay, qHTS | Potency, µM (top dose mostly 38.3 µM), without a hit: at the top dose activity change, negative = inhibition, usual class: inhibitors | hit rate 0.31% among 330,000; active = well fitted inhibition curve with a large enough effect; inconclusive = small, poorly fitted or top-dose-only effect; inactive = no such curve, though single readings can be large or run the other way; tested in mouse RAW 264.7 cells; note: potency is the fitted concentration of half-maximal effect; nearly all actives have a fitted effect of over 55% in size
HT1080-NT tox – kills 2HG-producing HT-1080-NT fibrosarcoma cells | HT-1080-NT fibrosarcoma viability, CellTiter-Glo ATP luminescence, 48 h | Potency, µM (series often up to 46.1 µM), inactives show top-dose activity, negative = less viability, hits mostly cytotoxic | hit rate 1.6% among 360,000 | AID 686970;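 note: NT is the 2HG producing partner of a matched IDH1 knockdown line; potency is the fitted concentration of half-maximal effect; 0% = DMSO-treated cells and -100% = media-only wells without cells; nearly all actives have a fitted effect of over 55% in size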
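Luminescent CellTiter-Glo readout after 48 hours of compound exposure at 37 degrees C defined viability of HT-1080-NT cells. Activity was normalized to DMSO wells and cell-free media wells; concentration-response curves were fitted and assigned curve classes.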
Active calls of the source: *; ? = inconclusive; . = no result shown; ! = not active in a repeat; [ ] = remark or other dose. Unless noted, calls come from the whole dose curve; as a rule, active = well fitted curve in the direction sought with a large enough effect; inconclusive = small, poorly fitted or top-dose-only effect, or another doubt; inactive = no such curve, though single readings can be large; an effect the other way counts as inactive or inconclusive. Unless noted, % is set by controls: 0 for no effect and ±100 for the full control effect.

SMILES | DT40 TDP1 CPT | IL1B secr inh | HT1080 IDH1KD tx | DT40 TDP1 no CPT | uPA generation | HT1080-NT tox
CCN(C(=O)Cc1ccccc1OC)c1nnc(-c2ccncc2)s1 | ? | 2 | -5% | 15µM* | 2% | ?
COC(=O)c1ccc(O)cc1 | 14% | 9 | ? | 3% | 4% | 11%
O=C(NCc1ccco1)C(c1ccncc1)N(C(=O)Cn1nnc2ccccc21)c1ccccc1F (stereo not drawn) | 4% | -9 | -1% | 5% | 2% | 8%
Cc1ccc(-c2csc3ncnc(Oc4cccc5ccc(C)nc45)c23)cc1 | ? | 10 | -6% | 21µM* | -6% | 0%
CSCCC(NS(=O)(=O)c1ccc(Cl)cc1)C(=O)OCc1c(Cl)cccc1Cl (stereo not drawn) | ? | 36 | -9% | 21µM* | 8% | -5%
COc1ccc(C(=O)Nc2ccc(C(=O)c3ccccc3)cc2)cc1 | -3% | 32 | ? | -22% | 4% | ?
CCc1ccc(Nc2nc(-c3cc4cccc(OC)c4oc3=O)c(CC)s2)cc1 | ? | . | . | 23µM* | . | .
CC1(C)C2CCC(C2)C1(C)NC(=O)CNCC1CCCCC1 (stereo not drawn) | 0% | -78* | -13% | ? | -4% | -17%
Cc1cc(C)n(C(=O)CNC(=O)c2ccc(Cl)cc2Cl)n1 | -2% | 3 | 26% | -21% | 1% | 14%
COCCn1c(SCC(=O)c2ccc(F)cc2)nc2cc(C(=O)NC3CCCC3)ccc2c1=O | 1% | . | . | -5% | . | .
O=[N+]([O-])c1cc(/C=N/N2CCCCC2)ccc1Cl | 1% | -5 | 8% | ? | 1% | 19%
Cc1ccc(C2(C)NC(=O)N(CC(=O)NC(C)c3ccccc3)C2=O)cc1 (stereo not drawn) | ? | -1 | -3% | -3% | -3% | -4%
CCOC(=O)c1cc(-c2ccc(OC)cc2)n(CCC(=O)NCc2ccccc2OC)c1C | 26µM* | . | . | ? | . | .
COC(=O)[C@@]12C[C@@H](CC(=O)N3CCSCC3)C(=O)N(Cc3ccco3)C1=CCC(C)(C)C2 | -1% | -14 | -2% | ? | . | 11%
C[C@H]1CN([C@@H](C)CO)C(=O)c2c(c3ccccc3n2C)-c2ccccc2CO[C@H]1CN(C)Cc1cccc(F)c1 | ? | 7 | -15% | -47% | . | 0%
Cc1cc(=O)[nH]c2nnc(SCc3cccc(F)c3)n12 | 6% | . | . | -6% | . | .
CC(C1CC1)N(Cc1ccccc1)C(=S)Nc1cccc(C(F)(F)F)c1 (stereo not drawn) | ? | -4 | -2% | ? | -4% | -3%
NC(CCc1ccccc1)c1csc(Nc2ccccn2)n1 (stereo not drawn) | ? | ? | 16µM* | ? | . | ?
Cc1ccc(-n2nc(C(=O)Nc3ccc(Cl)cn3)c3c4ccccc4n(C)c3c2=O)cc1 | -1% | . | . | -19% | . | .
O=C(c1ccccc1)c1ccc2cc(O)ccc2c1 | -18% | -54* | ? | ? | -7% | ?
CC(=O)c1ccc(N/N=C(/C(N)=O)C2=NC(C)(C)Cc3ccccc32)cc1 | 12µM* | -3 | -22% | 9.2µM* | -6% | -6%
Cc1ccc(Cc2c(-c3cccc(Cl)c3)nc3cc(C)c(Br)c(C)n23)cc1 | -43% | 0 | -12% | ? | . | -4%
CC(C)(C)c1ccc2c(c1)OC(C(=O)N/N=C/c1ccc([N+](=O)[O-])o1)CO2 (stereo not drawn) | 16µM* | -8 | ? | 12µM* | -7% | -25%
Cc1cc(OCc2cc(C(=O)N(Cc3nccn3C)C(C)C)no2)cc(C)c1Cl | 16µM* | ? | ? | 6.5µM* | 3% | ?
CC(C)NC(=O)c1cc(C2CCCCN2S(=O)(=O)c2ccccc2)on1 (stereo not drawn) | -26% | 5 | 7% | -26% | . | -13%
SMILES | DT40 TDP1 CPT | IL1B secr inh | HT1080 IDH1KD tx | DT40 TDP1 no CPT | uPA generation | HT1080-NT tox
CCOc1ccccc1C(=O)NC(C(=O)Nc1cccnc1)C(C)C (stereo not drawn) | 6% | -14 | -2% | 6% | -25% | -2%
CCC(C)(C)NC(=O)C(c1ccc(OC)cc1)N(Cc1cccs1)C(=O)CCC(=O)Nc1cc(C)on1 (stereo not drawn) | 18µM* | -8 | -22% | ? | -1% | -6%
Cc1nc(N2CCCCC2)sc1C(=O)c1ccc(SCCO)c([N+](=O)[O-])c1 | ? | -54* | -18% | 18µM* | 6% | -12%
CCOc1ccccc1CNCCO | -5% | 2 | 5% | 9% | . | 2%
Cc1ccnc2nc(C(=O)OCC(=O)Nc3ccc([N+](=O)[O-])cc3Br)nn12 | -9% | -4 | 6% | 13% | 3% | -5%
CC(C)c1ccc(NC(=O)CN2C(=O)CSc3ccc(S(=O)(=O)N4CCCC4)cc32)cc1 | 16µM* | . | . | 16µM* | . | .
Cc1ccc(/C=C(\C#N)C(=O)Nc2cccc(Br)c2)o1 | 0% | . | . | -11% | . | .
COc1ccc(C(=O)Cn2c(C(C)=O)nc3ccccc32)cc1 | 15µM* | 13 | ? | 7.3µM* | -9% | -10%
Cc1ccccc1NC(=O)C1C2CCCC1C2c1ccccc1 (stereo not drawn) | 18µM* | 5 | -4% | ? | 10% | 0%
COC(=O)[C@]12CCCCC=C1N(CCC1=CCCCC1)C(=O)[C@H](CC(=O)N1CCOCC1)C2 | ? | 3 | 3% | ? | . | 5%
CCN(CC)S(=O)(=O)c1cccc(C(=O)N[C@H](C(=O)Nc2nc3ccc(F)cc3s2)C(C)C)c1 | 16µM* | -23 | ? | 15µM* | -8% | -8%
C[C@H](O)C(=O)Nc1c(I)c(C(=O)NC(CO)CO)c(I)c(C(=O)NC(CO)CO)c1I | 4%[21.1 µM] | . | . | -27%[21.1 µM] | . | .
CCCCC(=O)Nc1ccc(C(=O)Nc2ccc(S(=O)(=O)Nc3ccc(C)cc3)cc2)cc1 | 12% | 19 | -2% | 4% | 2% | 2%
O=C(c1cccc(F)c1)N1CCC2(CC1)CN(c1ncccn1)C2 | ? | . | . | -17% | . | .
N#C/C(=C\c1ccc(N2CCCCC2)o1)C(=O)Nc1cccc(Br)c1 | ? | ? | -7% | 7.3µM* | 1% | -8%
CCN(CC)CCCNC(=O)c1cc(Nc2ccc(OC)cc2)nc2ccccc12 | 18µM* | -60* | ? | 23µM* | 2% | -28%
O=c1[nH][nH]c2c1[C@H](CCc1cccc(Cl)c1)O[C@H](C1CC1)C2 | -28% | -19 | 5% | ? | . | 17%
C/C(=N\NC(=O)Cc1ccc(Cl)cc1)c1cccnc1 | -11% | -14 | 0% | 10% | -6% | -2%
COCc1ccc(CN2Cc3ccccc3OC(c3ccccc3F)C2)o1 (stereo not drawn) | 4%[9.04 µM] | . | . | -30% | . | .
